S2 tox: reduces viability in counter-screen for ATXN expression inhibitors; S2 cells (HEK-293 line with an ATXN2-luciferase reporter) viability, CellTiter-Fluor protease fluorescence, 24 h; Potency, µM (top dose mostly 56.7 µM), usual class: cytotoxic; 0.49% of 400,000 active; further: nearly all actives have a fitted effect of over 40% in size
TGFb inhibitor: TGF-b pathway inhibition. HepG2 CAGA-GFP TGF-b/SMAD3 reporter, GFP fluorescence, 18 h; TGF-beta stimulated, 500 pg/mL final. Potency, µM (doses to about 46.1 µM), without a hit: top-dose activity, negative = inhibition, hits mostly inhibitors. 1.2% of 410,000 active; further: on the % scale 0 is the no-effect control and ±100 the full control effect; nearly all actives have a fitted effect of over 65% in size
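Per well, imaged GFP fluorescence of HEPG2 CAGA-GFP cells gives the signal; cells get compound, then TGF-beta (500 pg/mL final), 18 h at 37 degrees C; %Activity versus -TGF-beta and +DMSO controls.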
ATXN2 expr inh: inhibitors of ATXN2 expression. AID 1745845. 0.72% of 360,000 active. Potency, µM (highest dose often 57 µM), inactives show at the top dose activity change, negative = inhibition, most hits filed as inhibitors. HEK-293 ATXN2-luciferase reporter, luminescence, 24 h; further: on the % scale 0 is the no-effect control and ±100 the full control effect; nearly all actives have a fitted effect of over 55% in size
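ATXN2-luciferase reporter cells (luciferase flanked by upstream and downstream ATXN2 gene portions) were treated 24 h at 37 °C with compounds at up to 57 uM. SteadyGlo luminescence gave expression; GF-AFC fluorescence gave viability.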
HT1080 IDH1KD tx: toxicity to HT-1080 IDH1 knockdown cells (counter line). 2% of 360,000 active. Potency, µM (series often up to 46.1 µM), for the others: at the highest dose activity, negative = toxicity, actives largely listed as cytotoxic. AID 686971. HT-1080 IDH1 knockdown viability, ATP luminescence, 48 h;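 further: 0% = DMSO wells and -100% = cell-free medium wells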
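CellTiter-Glo luminescence after 48 h compound exposure at 37 degrees C of IDH1-knockdown HT-1080 cells in 5% FBS RPMI. %Activity scaled between DMSO wells and cell-free media wells, with curves fitted and assigned curve classes.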
HepG2 viability: counter-screen for TGF-b inhibitors: cytotoxicity in HepG2 cells | HepG2 CAGA-GFP viability, ATP luminescence, 18 h | Potency, µM (top dose mostly 46.1 µM), inactives show at the top dose activity change, negative = cytotoxicity, actives largely listed as cytotoxic | 0.76% of 410,000 active
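HepG2 CAGA-GFP cells (1000/well, DMEM with 1% FBS) received compound, then TGF-beta at 500 pg/mL final, and were incubated 18 hours at 37 degrees C. Viability was read by CellTiter-Glo luminescence. Media-only wells were set as complete cell-killing and DMSO as no toxicity.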
HT1080-NT tox: kills 2HG-producing HT-1080-NT fibrosarcoma cells | AID 686970 | Potency, µM (top dose mostly 46.1 µM), for the others: at the top dose activity, negative = less viability, most hits filed as cytotoxic | HT-1080-NT fibrosarcoma viability, CellTiter-Glo ATP luminescence, 48 h | 1.6% of 360,000 active;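 further: NT is the 2HG producing partner of a matched IDH1 knockdown line; 0% = DMSO-treated cells and -100% = media-only wells without cells; nearly all actives have a fitted effect of over 55% in size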
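Viability of the 2HG-overproducing fibrosarcoma line after 48 hours of compound exposure at 37 degrees C was determined by luminescence with CellTiter-Glo, and concentration-effect curves were then fitted and categorized.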
An asterisk follows results filed as active; i = inactive; ? = inconclusive; · = no result given; ! = not active in a repeat; [ ] = remark or other dose. In the library only some 3.8% were active in any assay of this set; here they are far more common. The call rests on the fitted dose curve; in most records, active means well fitted curve in the direction sought with a large enough effect; inconclusive means small, poorly fitted or top-dose-only effect, or another doubt; inactive means no such curve, though single readings can be large; an effect the other way counts as inactive or inconclusive. Potency means the concentration at half of the fitted maximal effect.

SMILES | S2 tox | TGFb inhibitor | ATXN2 expr inh | HT1080 IDH1KD tx | HepG2 viability | HT1080-NT tox
CCc1ccc(NC(=O)C2=CC(c3cccs3)=NS(=O)(=O)N2C)cc1 | i | 12.6µM*! | -2.2% | -4.5% | -26.3% | -2.9%
CNC(C)C#Cc1c(-c2cc(OC)c(OC)c(OC)c2)noc1C (stereo not drawn) | ? | ? | 4.2% | -2.2% | -33.8% | -15.6%
CC(C)=CCc1cc(-c2oc3cc(O)cc(O)c3c(=O)c2O)ccc1O | i | ? | 9.5% | -8.5% | -45.5% | -0.6%
N#C/C(=C\c1ccncc1)c1nc2ccccc2[nH]1 | i | 2.5% | 42.1% | -1.2% | -25.3% | -22.6%
CC(C)(C)CC(C)(C)c1ccc(O)c(Cc2ccc(Cl)cc2Cl)c1 | 28.2µM* | ? | 22.4µM*! | 18.4µM* | -40.8% | 3.66µM*
COc1cccc(/C=N/NC(=O)C(=O)NCc2ccco2)c1O | i | 2.1% | -26.1% | 7.08µM* | -30.1% | 8.91µM*
Cc1cc(NC(=O)c2ccccc2)n(-c2nc3ccccc3[nH]2)n1 | ? | 7.8% | -35.3% | 8.1% | -27.0% | 10.8%
CN(Cc1ccccc1)C(=O)c1ccc(NC(=O)Cc2cccc([N+](=O)[O-])c2)cc1 | i | 10.5% | -16.6% | -15.0% | -31.4% | -11.0%
Cc1ccc(-c2cnc(NCc3ccc(C(F)(F)F)cc3)n2C)cc1 | i | -14.3% | -19.6% | · | -43.0% | ·
COC(=O)c1ccc(NC(=O)CN(Cc2ccccc2)S(=O)(=O)c2ccc(C)cc2)cc1 | ? | -25.1% | -31.0% | · | -30.7% | ·
COc1ccc(S(=O)(=O)N2CCN(C(=O)CSC(=S)N3CCCC3)CC2)cc1 | i | ? | · | -6.8% | 15.8µM* | 1.1%
Cc1ccc(CNC(=O)CSc2nc3ccsc3c(=O)n2NC(=O)c2ccccc2)cc1 | i | -13.4% | 33.0% | 2.2% | -11.6% | -1.8%
COc1cccc(NC(=O)Cn2c(=O)n(Cc3ccco3)c(=O)c3cc(OC)c(OC)cc32)c1 | i | ? | -20.4% | · | -9.5% | ·
O=C(c1ccco1)N1CCN(C(=O)c2cnn3c2NC(c2cccs2)CC3C(F)(F)F)CC1 (stereo not drawn) | i | -11.2% | -14.6% | 1.0% | -34.2% | 1.6%
CC(=O)Nc1ccc(NC(=O)C2Cc3c(-c4cccc(F)c4)ccnc3O2)cc1 (stereo not drawn) | i | 8.7% | 8.6% | -3.5% | -1.1% | -3.5%
O=C(c1ccc(S(=O)(=O)Cc2cc(F)ccc2F)c([N+](=O)[O-])c1)N1CCCCC1 | ? | ? | 7.9% | -14.2% | -1.1% | -1.5%
CN(C(=O)c1ccc2c(c1)N(Cc1cccc(Cl)c1)C(=O)c1ccccc1S2(=O)=O)C1CCCCC1 | · | ? | · | · | 1.6% | ·
CC(C)c1ccc(NC(=O)CSC2=Nc3ccccc3C3=NC(CC(=O)NC4CCCCC4)C(=O)N23)cc1 (stereo not drawn) | · | ? | · | · | 12.6µM* | ·
CCOc1ccc(NC(=O)c2nc(S(=O)(=O)Cc3ccc(F)cc3)ncc2Cl)cc1 | · | 11.2µM* | · | · | -95.7% | ·
Cc1ccc(-n2nc(C(=O)N3CCCCC3)c(=O)n(C)c2=O)cc1 | i | -7.7% | 1.5% | · | -38.6% | ·
CN(C)CCCN(C(=O)CCc1ccccc1)c1nc2ccc(Br)cc2s1 | ? | 15.8µM* | 25.1µM* | ? | -101.9% | 18.4µM*
O=C1/C(=C/c2cccs2)COc2ccccc21 | i | ? | 6.5% | -5.5% | -35.1% | -1.0%
O=C(CN1Cc2ccccc2OC(c2ccsc2)C1)N1CCN(Cc2ccc3c(c2)OCO3)CC1 (stereo not drawn) | i | · | · | · | · | ·
Cc1cccc(CS(=O)(=O)c2ncc(Cl)c(C(=O)NCc3ccccc3)n2)c1 | · | 3.16µM* | · | ? | 3.55µM*! | 25.9µM*
O=C(c1cnn2c1NC(c1ccco1)CC2C(F)(F)F)N1CCN(c2cccc(Cl)c2)CC1 (stereo not drawn) | i | ? | ? | 18.4µM* | -14.5% | 14.6µM*
SMILES | S2 tox | TGFb inhibitor | ATXN2 expr inh | HT1080 IDH1KD tx | HepG2 viability | HT1080-NT tox
Cc1oc(-c2ccccc2NC(=O)C2CCC2)nc1CNC(=O)c1ccc2ccccc2c1 | i | · | · | · | · | ·
O=C(Nc1cc(C(F)(F)F)ccc1N1CCCC1)C1CC(=O)N(Cc2ccccc2)C1 (stereo not drawn) | i | -12.8% | · | -0.4% | -18.6% | -15.3%
CC(C)(C)C(=O)Nc1ccc(/C=C/C(=O)c2ccco2)cc1 | ? | ? | 60.8% | 23.1µM* | -14.8% | ?
O=C(NCc1ccccc1)c1noc2c1CCCC2 | i | 33.7% | 14.0% | ? | -13.9% | ?
NC(CCc1ccccc1)c1csc(NC(=O)Nc2cccc(C(F)(F)F)c2)n1 (stereo not drawn) | · | ? | ? | 20.6µM* | 11.2µM* | 16.4µM*
COc1ccccc1OCCCCN1CCC(C)CC1 | i | 5.2% | -15.2% | 5.6% | 0.7% | 15.8%
CC(C)(C)C(=O)Nc1ccc(C(=O)NCc2cccnc2)cc1 | i | -8.0% | 24.3% | 11.7% | 10.7% | 16.5%
CCCCCc1cc(=O)oc2c(C(CCN3CCCCC3)c3cc(OC)c(OC)c(OC)c3)c(OC)cc(OC)c12 (stereo not drawn) | 20µM* | 15.8µM* | 31.6µM* | ? | 12.6µM* | 20.6µM*
Cc1ccc(Nc2nc(Nc3ccc(C)cc3)nc(SC3=NCCS3)n2)cc1 | ? | ? | -27.0% | ? | -26.2% | 10µM*
CN1CCN(c2ccc(S(=O)(=O)N3CCCCC3)cc2NC(=O)c2ccc3ccccc3c2)CC1 | i | 35.5µM* | -3.4% | ? | -53.9% | -15.8%
CCc1nc(N2CCN(C(=O)CCl)CC2)c2c3c(sc2n1)CC(C)CC3 (stereo not drawn) | · | ? | -20.6% | 20.6µM* | 17.8µM* | 20.6µM*
CCOC(=O)c1c(C)oc2c(F)c(F)c(F)c(F)c2c1=O | ? | -25.0% | 31.6µM* | ? | -6.5% | ?
O=C(Nc1ccc(F)cc1)c1sccc1SCc1cccc(C(F)(F)F)c1 | i | ? | ? | 17.8µM* | -3.6% | 12.6µM*
NC(=O)NN=Cc1ccc([N+](=O)[O-])o1 | · | · | -17.0% | · | · | ·
COC(=O)c1c(-c2ccc(F)cc2)noc1N | i | -10.9% | 20.7% | 11.2µM* | 10.1% | 6.1%[9.24 µM]
S=c1[nH]nc(-c2cc(-c3ccccc3)n[nH]2)n1/N=C/c1ccccc1 | i | -16.5% | -12.0% | 1.5% | -14.0% | 17.2%
Cc1ccccc1-c1ccc2c(c1)O[C@@H](CN(C)C(=O)Nc1ccc(C(F)(F)F)cc1)[C@H](C)CN([C@@H](C)CO)S2(=O)=O | ? | ? | ? | 16.4µM* | -43.0% | 16.4µM*
O=C(NCCc1ccccc1Cl)c1ccc(Cn2c(=O)c3cccn3c3cccnc32)cc1 | · | ? | · | · | 10µM* | ·
CCNC(=O)CCCN1C(=O)CCn2nc(-c3cccn3C)cc21 | i | -9.1% | -4.2% | · | -7.7% | ·
CCC(=NC)C1=C(O)CC(c2ccccc2)CC1=O (stereo not drawn) | i | 4.7% | 33.4% | 6.4% | 13.3% | -0.3%
COc1cccc(/C=N/NC(=O)C(=O)N/N=C/c2cccc(OC)c2O)c1O | i | -7.9% | 0.0% | 6.1% | -19.2% | -7.8%

Bioassay records (PubChem)
